Records with an inconclusive call do not appear. Activity calls are given as the source filed them.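 How the source made its calls, unless noted: active means normalized viability below 100% at a tested concentration; inactive means the rest.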
Legend:
[1] = viability loss in pontine glioma line – cell-based, SU-DIPG-XVII, MIPE5.0, CellTiter-Glo, qHTS, dose response (AID 1347060; cut-off not given, nearly all actives have AC50 up to about 26 µM); settings: CellTiter-Glo ATP luminescence
[2] = viability loss in pontine glioma line – cell-based, SU-DIPG-XIII, MIPE4.0, CellTiter-Glo, qHTS, dose response (AID 1347061; cut-off not given, nearly all actives have AC50 up to about 37 µM;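 further: cells exposed to compound for 48 hours before readout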); settings: CellTiter-Glo ATP luminescence
[3] = viability loss in pontine glioma line – cell-based, JHH-DIPG-1, MIPE4.0, CellTiter-Glo, qHTS, dose response (AID 1347062; cut-off not given, nearly all actives have AC50 up to about 27 µM;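 on AC50: cells exposed to compound for two days before readout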); settings: JHH-DIPG-1 viability, CellTiter-Glo ATP luminescence
[4] = viability loss in pontine glioma line – cell-based, SU-DIPG-XIII, MIPE5.0, CellTiter-Glo, qHTS, dose response (AID 1347064; cut-off not given, nearly all actives have AC50 up to about 23 µM); settings: CellTiter-Glo ATP luminescence
[5] = growth inhibition of DIPG cells – cell-based, MIPE4.0 library, CellTiter-Glo luminescence, qHTS (AID 1347066; cut-off not given, nearly all actives have AC50 up to about 30 µM;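 further: cells exposed to compound for 48 hours before readout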); settings: SU-DIPG-VI viability, CellTiter-Glo ATP luminescence
[6] = compounds altering HSF1 focus formation in cells – imaging, Selleck Cancer Library (AID 1347162; in the data active means plate-normalised HSF1 focus index below about 0.46); settings: human cells, HSF1 nuclear foci imaging, at 10 µM; SSMD: measured here: HSF1 foci SSMD mean; cell count: measured here: cell number; plate-normalised HSF1 focus index: stronger effect = lower value
[7] = drug combination growth inhibition, ovarian cancer – cell-based, oncology-focused library, rucaparib conditional, profiling panel (AID 1508598); settings: patient-derived ovarian cancer cells, CellTiter-Glo viability, 144 h, stronger effect = lower value
[8] = JHH-DIPG-1 glioma cell viability, MIPE5.0 library, CellTiter-Glo luminescence, qHTS (AID 1347067; cut-off not given, nearly all actives have AC50 up to about 26 µM;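 further: cells exposed to compound for 48 hours before readout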); settings: JHH-DIPG-1 glioma viability, CellTiter-Glo ATP luminescence
[9] = viability loss with induced miR-34 in A549 – imaging, A549 dox-inducible miR-34, nuclei and caspase counts, primary screen (AID 1347080;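 active means compounds whose cell count with miR-34 switched on is under 0.7 times the count with it off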); settings: A549 miR-34 inducible, Hoechst nuclei count, 48 h
[10] = MELAS cybrid and Rieske KO viability enhancers – cell-based, MELAS cybrids, Rieske KO mouse fibroblasts, CellTiter-Glo, primary screen (AID 1508586;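 active means mean z-score across replicates of 1.96 or higher in either the MELAS or the Rieske mutant cell line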;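 further: z relative to plate mean and SD of compound and empty wells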); settings: low glucose
[11] = at 0.000305 µM, OCI-C5x cells, with rucaparib 10 µM, 100% = cells with rucaparib alone
[12] = at 0.000305 µM, OCI-C5x cells, without rucaparib
[13] = at 0.000305 µM, OCI-P5x cells, with rucaparib 20 µM, 100% = cells with rucaparib alone
[14] = at 0.000305 µM, OCI-P5x cells, without rucaparib
[15] = at 0.00122 µM, OCI-C5x cells, with rucaparib 10 µM, 100% = cells with rucaparib alone
[16] = at 0.00122 µM, OCI-C5x cells, without rucaparib
[17] = at 0.00122 µM, OCI-P5x cells, with rucaparib 20 µM, 100% = cells with rucaparib alone
[18] = at 0.00122 µM, OCI-P5x cells, without rucaparib
[19] = at 0.00488 µM, OCI-C5x cells, with rucaparib 10 µM, 100% = cells with rucaparib alone
[20] = at 0.00488 µM, OCI-C5x cells, without rucaparib
[21] = at 0.00488 µM, OCI-P5x cells, with rucaparib 20 µM, 100% = cells with rucaparib alone
[22] = at 0.00488 µM, OCI-P5x cells, without rucaparib
[23] = at 0.0195 µM, OCI-C5x cells, with rucaparib 10 µM, 100% = cells with rucaparib alone
[24] = at 0.0195 µM, OCI-C5x cells, without rucaparib
[25] = at 0.0195 µM, OCI-P5x cells, with rucaparib 20 µM, 100% = cells with rucaparib alone
[26] = at 0.0195 µM, OCI-P5x cells, without rucaparib
[27] = at 0.0781 µM, OCI-C5x cells, with rucaparib 10 µM, 100% = cells with rucaparib alone
[28] = at 0.0781 µM, OCI-C5x cells, without rucaparib
[29] = at 0.0781 µM, OCI-P5x cells, with rucaparib 20 µM, 100% = cells with rucaparib alone
[30] = at 0.0781 µM, OCI-P5x cells, without rucaparib
[31] = at 0.313 µM, OCI-C5x cells, with rucaparib 10 µM, 100% = cells with rucaparib alone
[32] = at 0.313 µM, OCI-C5x cells, without rucaparib
[33] = at 0.313 µM, OCI-P5x cells, with rucaparib 20 µM, 100% = cells with rucaparib alone
[34] = at 0.313 µM, OCI-P5x cells, without rucaparib
[35] = at 1.25 µM, OCI-C5x cells, with rucaparib 10 µM, 100% = cells with rucaparib alone
[36] = at 1.25 µM, OCI-C5x cells, without rucaparib
[37] = at 1.25 µM, OCI-P5x cells, with rucaparib 20 µM, 100% = cells with rucaparib alone
[38] = at 1.25 µM, OCI-P5x cells, without rucaparib
[39] = at 5 µM, OCI-C5x cells, with rucaparib 10 µM, 100% = cells with rucaparib alone
[40] = at 5 µM, OCI-C5x cells, without rucaparib
[41] = at 5 µM, OCI-P5x cells, with rucaparib 20 µM, 100% = cells with rucaparib alone
[42] = at 5 µM, OCI-P5x cells, without rucaparib

Cc1ccc([C@@H]2O[C@H](CO)[C@@H](O)[C@H](O)[C@H]2O)cc1Cc1ccc(-c2ccc(F)cc2)s1
active: viability [7, 13] 98.8% | viability [7, 14] 97.6% | viability [7, 18] 93.8% | viability [7, 22] 99.4%
7420: cell count [6]
0.238: SSMD [6]
inactive: outcome [1] | outcome [2] | outcome [3] | outcome [4] | outcome [5] | plate-normalised HSF1 focus index [6] 1.01 | viability [7, 11] 120% | viability [7, 12] 109% | viability [7, 15] 120% | viability [7, 16] 120% | viability [7, 17] 109% | viability [7, 19] 115% | viability [7, 20] 118% | viability [7, 21] 108% | viability [7, 23] 105% | viability [7, 24] 108% | viability [7, 25] 108% | viability [7, 26] 103% | viability [7, 27] 114% | viability [7, 28] 128% | viability [7, 29] 109% | viability [7, 30] 102% | viability [7, 31] 117% | viability [7, 32] 122% | viability [7, 33] 114% | viability [7, 34] 110% | viability [7, 35] 119% | viability [7, 36] 122% | viability [7, 37] 109% | viability [7, 38] 108% | viability [7, 39] 117% | viability [7, 40] 129% | viability [7, 41] 105% | viability [7, 42] 115%

O=C(O)CCC1CCC(c2cc(F)ccc2F)(S(=O)(=O)c2ccc(Cl)cc2)CC1 (configuration not stated)
10200: cell count ([9]; measured here: total cells without miR-34 induction)
1.51: SSMD [6]
0.781: z-score ([10]; Rieske KO mouse fibroblast survival, CellTiter-Glo 72 h)
7050: cell count [6]
active: AC50 [2] 18.7 µM | AC50 [3] 16.6 µM | AC50 [5] 6.62 µM | viability [7, 30] 93.6% | viability [7, 33] 99.9% | viability [7, 34] 89.3% | viability [7, 37] 94.5% | viability [7, 38] 87.7% | viability [7, 41] 84.8% | viability [7, 42] 76.9%
0.588: fold change ([9]; measured here: relative caspase fold change +Dox/-Dox)
8810: cell count ([9]; measured here: total cells with miR-34 induction, stronger effect = lower value)
inactive: outcome [1] | outcome [4] | outcome [8] | fold change ([9]; stronger effect = lower value, cell number ratio, induced over uninduced) 0.867 | plate-normalised HSF1 focus index [6] 1.09 | z-score ([10]; MELAS cybrid survival, CellTiter-Glo 48 h, stronger effect = higher value) -0.308 | viability [7, 11] 114% | viability [7, 12] 121% | viability [7, 13] 110% | viability [7, 14] 108% | viability [7, 15] 123% | viability [7, 16] 121% | viability [7, 17] 113% | viability [7, 18] 102% | viability [7, 19] 110% | viability [7, 20] 120% | viability [7, 21] 107% | viability [7, 22] 105% | viability [7, 23] 115% | viability [7, 24] 104% | viability [7, 25] 104% | viability [7, 26] 104% | viability [7, 27] 108% | viability [7, 28] 112% | viability [7, 29] 102% | viability [7, 31] 113% | viability [7, 32] 113% | viability [7, 35] 113% | viability [7, 36] 109% | viability [7, 39] 114% | viability [7, 40] 107%

— PubChem BioAssay
